{"source": "PubChem BioAssay (NCI)", "note": "The panel holds about 79,000 compounds, 15% with a hit somewhere; the sample as a whole holds those more often. Calls of active or inactive are those of the source. Cut-off read from the data, not from the text of the source: active = growth inhibition above about 70%; inactive = the rest."}
{"experiment": "NCI Yeast Anticancer Drug Screen. Data for the bub3 strain (AID 167)", "conditions": "S. cerevisiae bub3 mutant strain, at 50.0 µM, active compounds read high", "protocol": "Growth inhibition of yeast strains with defined genetic alterations is measured as a screen for potential anti-cancer activity. Selected strains with alterations in DNA damage repair or cell cycle control were exposed to compounds and growth inhibition was measured relative to vehicle treated controls. The strain used in this assay is bub3"}
{"smiles": "Clc1ccc(/C=C/c2ccccn2)cc1", "growth inhibition": "7.5% (inactive)"}
{"smiles": "Nc1ccccc1SC1CC(=O)N(c2ccc(Cl)c(Cl)c2)C1=O", "note": "(stereo not given)", "growth inhibition": "1.15% (inactive)"}
{"smiles": "COC(=O)C1=C(C)C(=O)CC1", "growth inhibition": "13.9% (inactive)"}
{"smiles": "Cn1c(=O)c2nc3c(=O)n(C)c(=O)n(C)c3nc2n(C)c1=O", "growth inhibition": "-13.7% (inactive)"}
{"smiles": "CC(=O)c1cccc(O)c1", "growth inhibition": "-5.1% (inactive)"}
{"smiles": "O=C(O)c1ccc([N+](=O)[O-])cc1S(=O)(=O)O", "growth inhibition": "-8.4% (inactive)"}
{"smiles": "CC(=O)OC/C(C)=C\\CC(C)COC(C)=O", "note": "(stereo not given)", "growth inhibition": "-18.6% (inactive)"}
{"smiles": "CNc1ccccc1C(N)=O", "growth inhibition": "-7.85% (inactive)"}
{"smiles": "OC(CCN1CCCCC1)(c1ccccc1)c1ccccc1", "growth inhibition": "-20.2% (inactive)"}
{"smiles": "NCCCN1CCCC1=O", "growth inhibition": "-23.3% (inactive)"}
{"smiles": "Nc1ncnc(Nc2ccccc2)n1", "growth inhibition": "-5.8% (inactive)"}
{"smiles": "CCOS(=O)(=O)c1ccc([N+](=O)[O-])cc1", "growth inhibition": "5.2% (inactive)"}
{"smiles": "COC1(OC)C2(Cl)C(Cl)=C(Cl)C1(Cl)C1COCC12", "note": "(stereo not given)", "growth inhibition": "22.2% (inactive)"}
{"smiles": "COc1nc2ccccc2s1", "growth inhibition": "1.5% (inactive)"}
{"smiles": "c1ccc(Nc2ccccn2)nc1", "growth inhibition": "3.8% (inactive)"}
{"smiles": "Oc1cccc(CNC2CCCCC2)c1", "growth inhibition": "-22.4% (inactive)"}
{"smiles": "O=C(O)C1CCCN1C(=O)OCc1ccccc1", "note": "(stereo not given)", "growth inhibition": "-22.9% (inactive)"}
{"smiles": "O=C(Nc1cccc(Cl)c1)c1ccc(Cl)cc1Cl", "growth inhibition": "20.6% (inactive)"}
{"smiles": "CCOC(=O)N[C@H]1CCc2cc(OC)c(OC)c(OC)c2-c2ccc(SC)c(=O)cc21", "growth inhibition": "1.35% (inactive)"}
{"smiles": "CNc1ccccc1C(=O)N/N=C/C=C/c1ccccc1", "growth inhibition": "5.3% (inactive)"}
{"smiles": "C=CCNC(=S)N/C=C(/C(=O)c1ccccc1)c1ccccc1", "growth inhibition": "-20.4% (inactive)"}
{"smiles": "NC(=O)NCCO", "growth inhibition": "-6.05% (inactive)"}
{"smiles": "O=c1n(CC2CO2)c(=O)n(CC2CO2)n1CC1CO1", "note": "(stereo not given)", "growth inhibition": "-26.7% (inactive)"}
{"smiles": "C(=C\\c1ccncc1)/c1ccncc1", "growth inhibition": "7.8% (inactive)"}
{"smiles": "CCOC(=O)C(C#N)=C1CCN(C)CC1", "growth inhibition": "-27.4% (inactive)"}
{"smiles": "CCCCCCCCCCC(=O)CCCCCCCCCC", "growth inhibition": "7.6% (inactive)"}
{"smiles": "Cc1cc2c(C(C)C)c(O)c(O)c(C=Nc3ccccc3[N+](=O)[O-])c2c(O)c1-c1c(C)cc2c(C(C)C)c(O)c(O)c(C=Nc3ccccc3[N+](=O)[O-])c2c1O", "growth inhibition": "-17.4% (inactive)"}
{"smiles": "CSc1nsc(N)n1", "growth inhibition": "16.8% (inactive)"}
{"smiles": "CN(C)c1ncnc2c1cnn2C", "growth inhibition": "-0.7% (inactive)"}
{"smiles": "CCCCCCCCNC(=O)C(C)C", "growth inhibition": "-18.6% (inactive)"}
{"smiles": "CCOC(=O)CNC", "growth inhibition": "10.3% (inactive)"}
{"smiles": "C[C@H](CCC[C@H](C)OS(=O)(=O)c1ccccc1)OS(=O)(=O)c1ccccc1", "growth inhibition": "-8.15% (inactive)"}
{"smiles": "CC(C)C(C)(C)C(=O)C(C)(C)C(C)(C)C", "growth inhibition": "2.6% (inactive)"}
{"smiles": "CCOc1ccncc1[N+](=O)[O-]", "growth inhibition": "10.1% (inactive)"}
{"smiles": "CC(=O)N(C)N=Nc1ccc(C)cc1", "growth inhibition": "0.1% (inactive)"}
{"smiles": "COc1cc(OC)c2cc(C(=O)c3ccc(C#N)cc3)c(=O)oc2c1", "growth inhibition": "35.1% (inactive)"}
{"smiles": "O=C(O)CC1=CCCCC1", "growth inhibition": "-4.65% (inactive)"}
{"smiles": "CC(=O)C[n+]1ccc(C)cc1Sc1ccccc1C", "growth inhibition": "-3.35% (inactive)"}
{"smiles": "Cc1ccc(S(N)(=O)=O)cc1Cl", "growth inhibition": "-1.5% (inactive)"}
{"smiles": "Oc1ccc(CCC2CCNc3ccccc32)cc1", "note": "(stereo not given)", "growth inhibition": "-3.95% (inactive)"}
